This is an account of results in PubChem BioAssay AID1224904 (Broad Institute, 2016).

This assay in a line: DUX4 transcriptional activity inhibition in cells – 293T cells, Gaussia and Italica luciferase, primary screen (AID 1224904).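 On activity change, negative = inhibition: 0% = median of neutral control wells and -100% = median of positive control wells.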 The settings on record: 293T-iDUX4 ZSCAN4-Gaussia luciferase reporter, 24 h, stronger effect = lower value, concentration not given here; for Gaussia minus Italica difference: measured here: selective DUX4 reporter inhibition. For orientation: A reporter such as luciferase makes a cellular process visible.

[1] abbreviates: measured here: Italica tet-on control reporter.

Each structure is given as a SMILES string. The whole screen tested about 37,000 compounds, of which about 290 (0.78%) were called active. Not shown: some 10% with an inconclusive outcome.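 How the source made its calls: active means mean inhibition of at least 10% in the main channel, exceeding the control channel by a set limit; inconclusive means inhibition of 10% or more but channel gap under a set limit; inactive means mean inhibition below 10%.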 For the sample, actives were picked, then their nearest neighbours and some compounds at random.

For the compound `CCC(=O)N1CC2(C1)[C@@H](c1ccccc1)[C@H](CO)N2CC1CCOCC1`, the activity change, negative = inhibition was -0.159% (inactive) and the Gaussia minus Italica difference was -9.09%. Under setting [1], the activity change, negative = inhibition is 8.93%.
On to `COc1cccc(C(=O)N2C[C@@H]3[C@H](c4ccccc42)[C@H](CO)N3Cc2ccccc2F)c1`, for which the activity change, negative = inhibition is -0.575% (inactive) and the Gaussia minus Italica difference was -4.03%. The activity change, negative = inhibition under setting [1] was 3.46%.
Turning to `COc1ccccc1NC(=O)N1[C@@H]2CNC[C@H]1C2c1ccc(-c2ccccc2C)cc1` (stereo partly drawn), the activity change, negative = inhibition was 17.2% (inactive) and the Gaussia minus Italica difference is 13.7%. In addition, the activity change, negative = inhibition under setting [1] is 3.5%.
Take `CC(C)[C@@H]1COCc2cn(nn2)CC[C@@H](C)C(=O)N1`: the activity change, negative = inhibition is -4.81% (inactive) and the Gaussia minus Italica difference is -4.34%. In addition, under setting [1], the activity change, negative = inhibition was -0.475%.
The matching figures for `O=C(Cc1ccccc1)N1C[C@@H]2[C@H](c3ccccc31)[C@@H](CO)N2C(=O)C1CCOCC1`: 1% (inactive), -1.15% and 2.15%.
For the compound `C[C@@H]1CC=CC[C@H](c2ccc(F)cc2)NC(=O)[C@@H](Cc2ccccc2)N(C)C(=O)c2ccccc2O1` (mixture of isomers), the activity change, negative = inhibition is -2.82% (inactive) and the Gaussia minus Italica difference worked out at -0.938%. Also, the activity change, negative = inhibition under setting [1] was -1.88%.
The matching figures for `CN(C)C(=O)C[C@@H]1C[C@H]2c3cc(NC(=O)Nc4ccccc4F)ccc3O[C@H]2[C@@H](CO)O1`: 1.79% (inactive), -2.83% and 4.62%.
The matching figures for `O=C(c1ccccc1F)N1C[C@@H]2[C@H](c3ccccc31)[C@H](CO)N2C(=O)C1CCCC1`: 1.9% (inactive), -1.83% and 3.72%.
The matching figures for `CCS(=O)(=O)N1CCC2(CC1)CN[C@H](CO)c1c2c2ccc(OC)cc2n1C`: 14.5% (inactive), 3.59% and 10.9%.
In the case of `CCC(=O)N1C[C@@H](C)[C@H](OC)CN(C)C(=O)c2cc(NC(=O)c3cc(C)on3)ccc2OC[C@@H]1C`, the activity change, negative = inhibition was -1.43% (inactive) and the Gaussia minus Italica difference turned out to be -3.85%. Also, the activity change, negative = inhibition under setting [1] worked out at 2.42%.
The matching figures for `O=C(NCC1CC1)[C@@H]1[C@@H](CO)[C@@H]2Cn3c(ccc(-c4ccncc4)c3=O)[C@@H]2N1Cc1cocn1`: -0.331% (inactive), 1.11% and -1.44%.
As for `CCCN1C[C@@H](C)[C@@H](OC)CN(C)C(=O)c2cc(NC(=O)Nc3cccc(F)c3)ccc2OC[C@@H]1C`, the activity change, negative = inhibition was -9.36% (inactive) and the Gaussia minus Italica difference was -3.7%. For the same compound, the activity change, negative = inhibition under setting [1] was -5.66%.
For `COc1ccccc1NC(=O)N[C@H]1C=C[C@H](CC(=O)N[C@@H](C)c2ccccc2)O[C@H]1CO`, in that order: -2% (inactive), -0.906% and -1.1%.
The matching figures for `COCC(=O)N1[C@@H](CO)[C@H](c2ccccc2)C12CN(C(=O)NC1CCCCC1)C2`: 12.7% (inactive), 8.54% and 4.2%.
The matching figures for `O=C(Nc1ccccc1F)N1C[C@H]2[C@@H](c3ccccc31)[C@H](CO)N2C(=O)c1ccccn1`: -3.65% (inactive), -0.784% and -2.86%.
In the case of `O=C(C[C@@H]1CC[C@@H](NC(=O)Nc2ccc(F)cc2)[C@@H](CO)O1)NCCN1CCCC1`, the activity change, negative = inhibition was 3.27% (inactive) and the Gaussia minus Italica difference is 4.34%. The activity change, negative = inhibition under setting [1] was determined as -1.07%.
For `C[C@@H]1CN([C@@H](C)CO)C(=O)c2c(c3ccccc3n2C)-c2ccccc2CO[C@@H]1CN(C)S(=O)(=O)c1cccs1`, in that order: 10.1% (inactive), 5.19% and 4.92%.
The matching figures for `CCC(=O)N1CC2(C1)[C@@H](c1ccc(C3=CCCC3)cc1)[C@@H](CO)N2C(=O)COC`: 2.59% (inactive), -0.983% and 3.57%.
For `CCCN1C[C@@H](C)[C@H](OC)CN(C)C(=O)c2ccc(NC(=O)C3CCOCC3)cc2OC[C@@H]1C`, in that order: 2.85% (inactive), -3.36% and 6.21%.
As to `COCC(=O)N1CC2(C1)[C@H](c1ccc(-c3cccc(F)c3)cc1)[C@@H](CO)N2C(=O)COC`, the activity change, negative = inhibition is 6.28% (inactive) and the Gaussia minus Italica difference was found to be 3.04%. Moreover, the activity change, negative = inhibition under setting [1] was 3.24%.
The matching figures for `CCCNC(=O)[C@@H]1[C@@H](CO)[C@@H]2Cn3c(cccc3=O)[C@H]1N2C(=O)C1CCC1`: -0.71% (inactive), -2.29% and 1.58%.
Consider `O=C(C[C@@H]1CC[C@@H]2[C@H](COC[C@H](O)CN2Cc2cccc(F)c2)O1)NCc1ccncc1`, for which the activity change, negative = inhibition is 6.79% (inactive) and the Gaussia minus Italica difference was 9.04%. In addition, the activity change, negative = inhibition under setting [1] amounted to -2.25%.
The matching figures for `CC(C)[C@@H]1COCn2nncc2CCCC(=O)N1`: -6.02% (inactive), -13.2% and 7.14%.
On to `CN(C)C(=O)c1cccc(-c2ccc3c(c2)[C@H]2[C@H](CCN2C(=O)c2cccnc2)[C@H](CO)N3)c1`, for which the activity change, negative = inhibition is -0.714% (inactive) and the Gaussia minus Italica difference amounted to -0.793%. For the same compound, the activity change, negative = inhibition under setting [1] was 0.0796%.
The matching figures for `O=C(C[C@@H]1CC[C@H]2[C@@H](COC[C@@H](O)CN2Cc2nccs2)O1)NCc1ccc(-c2ccccc2)cc1`: -5.3% (inactive), 6.63% and -11.9%.
The matching figures for `O=C(CN1CCOCC1)N1CCCCN2[C@H](CO)[C@H](c3ccc(Br)cc3)[C@H]2C1`: 9.07% (inactive), 13.5% and -4.46%.
`CCC(=O)N1CCC2(CC1)CN(Cc1cccc(Cl)c1)[C@@H](CO)c1c2c2ccc(OC)cc2n1C`: the activity change, negative = inhibition is -5.44% (inactive) and the Gaussia minus Italica difference stood at -2.02%. Further, the activity change, negative = inhibition under setting [1] was -3.43%.
For `COc1cc(CN2CC3(CN(S(=O)(=O)c4cn(C)cn4)C3)c3c(n(C)c4cc(OC)ccc34)[C@H]2CO)cc(OC)c1`, in that order: -2.88% (inactive), -2.57% and -0.316%.
The matching figures for `COc1ccccc1-c1ccc2n(c1=O)C[C@@H]1[C@@H](CO)[C@H](C(=O)NCc3ccccc3Cl)N[C@H]21`: -0.143% (inactive), 7.37% and -7.51%.
With `CCC(=O)N1[C@H](C(=O)NCc2ccc(F)cc2)[C@@H](CO)[C@@H]2Cn3c(ccc(C4=CCCCC4)c3=O)[C@@H]21`, the activity change, negative = inhibition is 2.81% (inactive) and the Gaussia minus Italica difference worked out at 8.61%. The activity change, negative = inhibition under setting [1] stood at -5.8%.
For `C[C@H]1CN([C@@H](C)CO)C(=O)c2c(c3ccccc3n2C)-c2ccccc2CO[C@H]1CN(C)Cc1ccc2c(c1)OCO2`, the activity change, negative = inhibition was 3.62% (inactive) and the Gaussia minus Italica difference is 4.06%. Also, the activity change, negative = inhibition under setting [1] is -0.444%.
Take `COc1ccccc1C#Cc1ccc([C@H]2[C@@H](C#N)N(C(=O)C3CCCCC3)[C@@H]2CO)cc1`: the activity change, negative = inhibition was -1.13% (inactive) and the Gaussia minus Italica difference is -1.05%. The activity change, negative = inhibition under setting [1] stood at -0.0756%.
For `OC[C@H]1[C@@H](c2ccc(C#CC3(O)CCCC3)cc2)[C@H]2CN(Cc3cncnc3)CCCCN21`, in that order: 13.2% (inactive), 0.35% and 12.8%.
In the case of `CCCNC(=O)Nc1ccc2c(c1)C(=O)N(C)[C@@H]1CC[C@@H](CC(=O)NC)O[C@H]1CO2`, the activity change, negative = inhibition is 5.07% (inactive) and the Gaussia minus Italica difference came to -2.97%. Besides, the activity change, negative = inhibition under setting [1] was 8.03%.
For `C[C@H]1CN([C@@H](C)CO)S(=O)(=O)c2ccc(-c3ccncc3)cc2O[C@H]1CN(C)S(C)(=O)=O`, in that order: -0.678% (inactive), -5.48% and 4.8%.
Take `COc1ccc(CNC(=O)C[C@H]2C[C@@H]3c4cc(NC(=O)NC5CCCC5)ccc4O[C@@H]3[C@H](CO)O2)cc1`: the activity change, negative = inhibition is 8.81% (inactive) and the Gaussia minus Italica difference was 1.96%. The activity change, negative = inhibition under setting [1] was determined as 6.85%.
For `O=C(C[C@H]1CC[C@@H]2[C@H](COC[C@H](O)CN2S(=O)(=O)c2ccccc2)O1)N1CCOCC1`, in that order: 7.87% (inactive), -0.196% and 8.06%.
The matching figures for `Cc1ccccc1-c1ccc(C2[C@@H]3CN(C(=O)C4CCCCC4)C[C@H]2N3)cc1` (stereo partly drawn): -6.47% (inactive), -6.12% and -0.357%.
`CCCNC(=O)C[C@@H]1CC[C@H]2[C@H](COc3ccc(NS(=O)(=O)c4ccccc4C)cc3C(=O)N2C)O1`: the activity change, negative = inhibition is 1.9% (inactive) and the Gaussia minus Italica difference is -5.61%. Further, under setting [1], the activity change, negative = inhibition was 7.5%.
For `CCCNC(=O)[C@@H]1[C@@H](CO)[C@@H]2Cn3c(cccc3=O)[C@H]1N2C(=O)Nc1cc(F)ccc1F`, in that order: 6.78% (inactive), -3.98% and 10.8%.
For `CN1C(=O)c2cc(NC(=O)c3cscn3)ccc2OC[C@H]2O[C@@H](CC(=O)NCC3CC3)CC[C@H]21`, in that order: -3.18% (inactive), -1.61% and -1.57%.
For `O=C(C[C@@H]1CC[C@@H]2[C@H](COC[C@H](O)CN2C(=O)c2cccnc2)O1)NC1Cc2ccccc2C1`, in that order: 3.73% (inactive), 7.39% and -3.66%.
Regarding `CC=Cc1ccc2n(c1=O)C[C@@H]1[C@@H](CO)[C@H](C(=O)NCCC)[C@H]2N1C(=O)C1CC1` (mixture of isomers), the activity change, negative = inhibition is 3.79% (inactive) and the Gaussia minus Italica difference is -1.71%. In addition, the activity change, negative = inhibition under setting [1] was determined as 5.5%.
The matching figures for `C[C@H](CO)N1C[C@H](C)[C@@H](CN(C)Cc2ccc(C(F)(F)F)cc2)OCc2ccccc2-c2c(n(C)c3ccccc23)C1=O`: -40.3% (active), -29.3% and -11%.
The matching figures for `COc1ccc(S(=O)(=O)N2CC[C@@H]3[C@@H](CO)Nc4ccc(C#Cc5cccnc5)cc4[C@@H]32)cc1`: 2.41% (inactive), 10.4% and -7.96%.
For `C[C@@H]1CN([C@H](C)CO)S(=O)(=O)c2ccc(C#CC3CCCC3)cc2O[C@@H]1CN(C)Cc1ccccc1C(=O)O`, in that order: -1.04% (inactive), 1.03% and -2.07%.
